Inconclusive results are not listed. Active and inactive are the calls of the source. Calls come from the whole dose curve; as a rule, active = well fitted cell-killing curve with a large enough effect; inconclusive = small, poorly fitted or top-dose-only effect, or effect the other way; inactive = no such curve, though single readings can be large or run the other way.
Potency is the fitted concentration of half-maximal effect.

The nature of one test: Quantitative High-Throughput drug screen in 47 multiple myeloma cell lines against the NCATS MIPE library collection: OPM2_DSMZ cell viability assay (AID 1919872). Note: nearly all actives have a fitted effect of over 30% in size. As to conditions: OPM2 myeloma viability, CellTiter-Glo ATP luminescence, 48 h; series mostly up to 45.8 µM; viability (% of DMSO): at the top concentration. In short, it runs like this:
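CellTiter-Glo ATP luminescence gave viability after 48 h compound treatment at 37C of 500 multiple myeloma cells per well. Normalisation used DMSO-only wells as 100% and media-only wells as 0% viability; primary qHTS of approved and investigational drugs.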
For orientation: In ATP-based viability assays light output follows the ATP content of the culture.
`c1ccc2c(CCNc3ccc(Nc4ccncc4)cc3)c[nH]c2c1`: the “viability (% of DMSO)” value was 98.4% (inactive).

Regarding `O=C(O)c1ccc2c(c1)nc(Nc1cccc(Cl)c1)c1ccncc12`, the Potency was 20900 nM (active).

As to `O=C(O)Cn1nnc(-c2cc(N3CCC(Oc4cc(F)ccc4Br)CC3)no2)n1`, the “viability (% of DMSO)” value is 103% (inactive).

Take `Cc1[nH]c2ccccc2c1CCNCc1ccc(C=CC(=O)NO)cc1`: the Potency is 93.5 nM (active).

For `Nc1ccccc1NC(=O)c1ccc(CNc2nccc(-c3cccnc3)n2)cc1`, the Potency was 2640 nM (active).

On to `Cc1cn(-c2cc(NC(=O)c3ccc(C)c(Nc4nccc(-c5cccnc5)n4)c3)cc(C(F)(F)F)c2)cn1`, for which the Potency is 14800 nM (active).

As for `O=C(O)CCCc1c[nH]c2ccccc12`, the “viability (% of DMSO)” value is 106% (inactive).

Take `CNC(=O)c1c(F)cccc1Nc1nc(Nc2cc3c(cc2OC)CCN3C(=O)CN(C)C)nc2[nH]ccc12`: the Potency was 11800 nM (active).

Regarding `COc1c(N2C[C@@H]3CCCN[C@H]3C2)c(F)cc2c(=O)c(C(=O)O)cn(C3CC3)c12`, the Potency was 6620 nM (active).

Consider `CC=C1NC(=O)[C@H]2CSSCCC=C[C@H](CC(=O)N[C@H](C(C)C)C(=O)N2)OC(=O)[C@H](C(C)C)NC1=O`, for which the Potency was 29.6 nM (active).

For `COc1ccc(CC2c3cc(OC)c(OC)cc3CC[N+]2(C)CCC(=O)OCCCCCOC(=O)CC[N+]2(C)CCc3cc(OC)c(OC)cc3C2Cc2ccc(OC)c(OC)c2)cc1OC` (configuration not stated), the viability (% of DMSO) is 116% [at 5.15 µM] (inactive).

For `Cc1cc(CN2CCN(c3c(Br)cnc4nc(-c5ccc(N6CCN(C)CC6)cc5)[nH]c34)CC2)no1`, the Potency is 18700 nM (active).

In the case of `COc1cc(C(=O)N2CCC(N3CCN(C)CC3)CC2)ccc1Nc1ncc2c(n1)N(C)c1ccccc1C(=O)N2C`, the Potency was 10500 nM (active).

Regarding `CCCNC(=O)Nc1ccc(Oc2ncnc3cc(OC)c(OC)cc23)cc1Cl`, the “viability (% of DMSO)” value was 98.8% (inactive).

As for `O=C(O)CO.[NH2-].[NH2-].[Pt+2]`, the “viability (% of DMSO)” value is 107% (inactive).

Turning to `O=C1CCC[C@@H]2[C@H]3CCC[N+]4([O-])CCC[C@@H](CN12)[C@@H]34` (some centres not stated), the “viability (% of DMSO)” value is 118% (inactive).

Turning to `CC1(C)CCC(c2ccc(Cl)cc2)=C(CN2CCN(c3ccc(C(=O)NS(=O)(=O)c4ccc(N[C@H](CCN5CCOCC5)CSc5ccccc5)c(S(=O)(=O)C(F)(F)F)c4)cc3)CC2)C1`, the Potency is 18700 nM (active).

Turning to `Cc1c(Cn2c(C)nc3c(C(=O)O)cc(N4CCOCC4)cc32)cccc1C(F)(F)F`, the “viability (% of DMSO)” value is 117% (inactive).

For `CN[C@H]1CCc2cc(OC)c(OC)c(OC)c2-c2ccc(OC)c(=O)cc21`, the Potency was 1.7 nM (active).

`O=c1[nH]c(=O)n(C2CCCO2)cc1F` (configuration not stated): the “viability (% of DMSO)” value is 104% [at 92.2 µM] (inactive).

As for `CCNC(=O)Nc1ccc2ncc(Nc3ccc(C)cc3)nc2n1`, the “viability (% of DMSO)” value was 84.3% (inactive).

As to `Cc1ccc(C(=O)Nc2cccc(C(F)(F)F)c2)cc1-c1ccc2nc(NCCN3CCOCC3)ncc2c1`, the Potency is 18700 nM (active).

In the case of `COc1ccc(-c2cc3c(C)nc(N)nc3n(C3CCC(OCCO)CC3)c2=O)cn1` (configuration not stated), the Potency was 66.2 nM (active).

For the compound `c1cc(-c2cnn3cc(-c4ccc(OCCN5CCCCC5)cc4)cnc23)ccn1`, the Potency was 20900 nM (active).

Turning to `COc1cccc(Nc2c(C(N)=O)cnc3c(C)cc(S(=O)(=O)c4cccc(C(=O)N(C)C)c4)cc23)c1`, the “viability (% of DMSO)” value was 88.6% [at 23.2 µM] (inactive).

For the compound `C[C@@H](Oc1cc(-n2cnc3ccc(CN4CCN(C)CC4)cc32)sc1C(N)=O)c1ccccc1C(F)(F)F`, the Potency was 59 nM (active).

For the compound `CC=CC1=C(C(=O)O)N2C(=O)[C@H](NC(=O)[C@H](N)c3ccc(O)cc3)[C@@H]2SC1`, the “viability (% of DMSO)” value is 99.2% (inactive).

Another test in a line: Quantitative High-Throughput drug screen in 47 multiple myeloma cell lines against the NCATS MIPE library collection: KMS11_JCRBsus cell viability assay (AID 1919873). Note: nearly all actives have a fitted effect of over 50% in size. The following applies: KMS11 myeloma viability, CellTiter-Glo ATP luminescence, 48 h; series mostly up to 45.8 µM; viability (% of control): at the top concentration. In short, it runs like this: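 Plated at 500 cells per well, myeloma lines received MIPE 4.0 compounds by pin tool. Following 48 h culture at 37 °C, CellTiter-Glo luminescence gave viability relative to DMSO and media-only controls.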
As for `O=C(O)c1ccc2c(c1)nc(Nc1cccc(Cl)c1)c1ccncc12`, the Potency was 7430 nM (active).

With `Cc1[nH]c2ccccc2c1CCNCc1ccc(C=CC(=O)NO)cc1`, the Potency was 66.2 nM (active).

Regarding `Nc1ccccc1NC(=O)c1ccc(CNc2nccc(-c3cccnc3)n2)cc1`, the Potency was 662 nM (active).

Take `Cc1cn2cc(C(=O)N(C)CCO)cc(N[C@@H]3CCOc4cccc(C)c43)c2n1`: the “viability (% of control)” value is 107% (inactive).

As for `CCCn1c(=O)c2[nH]c(-c3cnn(Cc4cccc(C(F)(F)F)c4)c3)nc2n(CC)c1=O`, the “viability (% of control)” value was 104% (inactive).

As to `O=C(C=Cc1cccnc1)NCCCCC1CCN(C(=O)c2ccccc2)CC1`, the Potency is 14.8 nM (active).

On to `CNC(=O)c1c(F)cccc1Nc1nc(Nc2cc3c(cc2OC)CCN3C(=O)CN(C)C)nc2[nH]ccc12`, for which the Potency was 66.2 nM (active).

Consider `COc1cccc(-c2ccc(NC(=O)C3=C(C(=O)O)CCC3)c(F)c2)c1`, for which the Potency was 14800 nM (active).

Regarding `CC=C1NC(=O)[C@H]2CSSCCC=C[C@H](CC(=O)N[C@H](C(C)C)C(=O)N2)OC(=O)[C@H](C(C)C)NC1=O`, the Potency is 18.7 nM (active).

As to `COc1ccc(CC2c3cc(OC)c(OC)cc3CC[N+]2(C)CCC(=O)OCCCCCOC(=O)CC[N+]2(C)CCc3cc(OC)c(OC)cc3C2Cc2ccc(OC)c(OC)c2)cc1OC` (configuration not stated), the viability (% of control) is 114% [at 5.15 µM] (inactive).

Take `O=C(O)CO.[NH2-].[NH2-].[Pt+2]`: the “viability (% of control)” value is 86.5% (inactive).

On to `Cc1c(Cn2c(C)nc3c(C(=O)O)cc(N4CCOCC4)cc32)cccc1C(F)(F)F`, for which the “viability (% of control)” value was 95.1% (inactive).

On to `CN[C@H]1CCc2cc(OC)c(OC)c(OC)c2-c2ccc(OC)c(=O)cc21`, for which the Potency is 1.3 nM (active).

Turning to `Cc1ccc(C(=O)Nc2cccc(C(F)(F)F)c2)cc1-c1ccc2nc(NCCN3CCOCC3)ncc2c1`, the Potency was 2960 nM (active).

Regarding `COc1cccc(Nc2c(C(N)=O)cnc3c(C)cc(S(=O)(=O)c4cccc(C(=O)N(C)C)c4)cc23)c1`, the “viability (% of control)” value was 75.9% [at 23.2 µM] (inactive).

On to `C[C@@H](Oc1cc(-n2cnc3ccc(CN4CCN(C)CC4)cc32)sc1C(N)=O)c1ccccc1C(F)(F)F`, for which the Potency is 23.5 nM (active).

Regarding `CC(C)Nc1cc(C(F)(F)F)cc2nc(NC(=O)c3cccnc3)nn12`, the “viability (% of control)” value was 97.7% (inactive).

`CC=CC1=C(C(=O)O)N2C(=O)[C@H](NC(=O)[C@H](N)c3ccc(O)cc3)[C@@H]2SC1`: the “viability (% of control)” value was 109% (inactive).

On to `CC(=O)SC[C@@H](C)C(=O)N1CCC[C@H]1C(=O)N[C@@H](Cc1ccccc1)C(=O)O`, for which the “viability (% of control)” value is 114% (inactive).

In the case of `CC(O)C1C(=O)N2C(C(=O)O)=C(SC3CNC(C(=O)N(C)C)C3)C(C)C12` (configuration not stated), the “viability (% of control)” value was 99.1% (inactive).

The values are drawn from PubChem BioAssay (NCATS).
